ChEMBL document CHEMBL1961873, “Compounds: GSK PKIS; Assays: Nanosyn kinase panel” (2012)

Assays:
[1] = test system: Proto-oncogene tyrosine-protein kinase receptor Ret (Homo sapiens), P07949 [Y791F]; details: at 1 µM
[2] = biological target: Macrophage-stimulating protein receptor (Homo sapiens) (UniProt Q04912); details: at 0.1 µM
[3] = biological target: Macrophage-stimulating protein receptor (Homo sapiens) (UniProt Q04912); details: at 1 µM
[4] = biological target: Proto-oncogene tyrosine-protein kinase ROS (Homo sapiens) (UniProt P08922); details: at 0.1 µM
Chain of Proto-oncogene tyrosine-protein kinase ROS (Homo sapiens) (P08922 whole entry): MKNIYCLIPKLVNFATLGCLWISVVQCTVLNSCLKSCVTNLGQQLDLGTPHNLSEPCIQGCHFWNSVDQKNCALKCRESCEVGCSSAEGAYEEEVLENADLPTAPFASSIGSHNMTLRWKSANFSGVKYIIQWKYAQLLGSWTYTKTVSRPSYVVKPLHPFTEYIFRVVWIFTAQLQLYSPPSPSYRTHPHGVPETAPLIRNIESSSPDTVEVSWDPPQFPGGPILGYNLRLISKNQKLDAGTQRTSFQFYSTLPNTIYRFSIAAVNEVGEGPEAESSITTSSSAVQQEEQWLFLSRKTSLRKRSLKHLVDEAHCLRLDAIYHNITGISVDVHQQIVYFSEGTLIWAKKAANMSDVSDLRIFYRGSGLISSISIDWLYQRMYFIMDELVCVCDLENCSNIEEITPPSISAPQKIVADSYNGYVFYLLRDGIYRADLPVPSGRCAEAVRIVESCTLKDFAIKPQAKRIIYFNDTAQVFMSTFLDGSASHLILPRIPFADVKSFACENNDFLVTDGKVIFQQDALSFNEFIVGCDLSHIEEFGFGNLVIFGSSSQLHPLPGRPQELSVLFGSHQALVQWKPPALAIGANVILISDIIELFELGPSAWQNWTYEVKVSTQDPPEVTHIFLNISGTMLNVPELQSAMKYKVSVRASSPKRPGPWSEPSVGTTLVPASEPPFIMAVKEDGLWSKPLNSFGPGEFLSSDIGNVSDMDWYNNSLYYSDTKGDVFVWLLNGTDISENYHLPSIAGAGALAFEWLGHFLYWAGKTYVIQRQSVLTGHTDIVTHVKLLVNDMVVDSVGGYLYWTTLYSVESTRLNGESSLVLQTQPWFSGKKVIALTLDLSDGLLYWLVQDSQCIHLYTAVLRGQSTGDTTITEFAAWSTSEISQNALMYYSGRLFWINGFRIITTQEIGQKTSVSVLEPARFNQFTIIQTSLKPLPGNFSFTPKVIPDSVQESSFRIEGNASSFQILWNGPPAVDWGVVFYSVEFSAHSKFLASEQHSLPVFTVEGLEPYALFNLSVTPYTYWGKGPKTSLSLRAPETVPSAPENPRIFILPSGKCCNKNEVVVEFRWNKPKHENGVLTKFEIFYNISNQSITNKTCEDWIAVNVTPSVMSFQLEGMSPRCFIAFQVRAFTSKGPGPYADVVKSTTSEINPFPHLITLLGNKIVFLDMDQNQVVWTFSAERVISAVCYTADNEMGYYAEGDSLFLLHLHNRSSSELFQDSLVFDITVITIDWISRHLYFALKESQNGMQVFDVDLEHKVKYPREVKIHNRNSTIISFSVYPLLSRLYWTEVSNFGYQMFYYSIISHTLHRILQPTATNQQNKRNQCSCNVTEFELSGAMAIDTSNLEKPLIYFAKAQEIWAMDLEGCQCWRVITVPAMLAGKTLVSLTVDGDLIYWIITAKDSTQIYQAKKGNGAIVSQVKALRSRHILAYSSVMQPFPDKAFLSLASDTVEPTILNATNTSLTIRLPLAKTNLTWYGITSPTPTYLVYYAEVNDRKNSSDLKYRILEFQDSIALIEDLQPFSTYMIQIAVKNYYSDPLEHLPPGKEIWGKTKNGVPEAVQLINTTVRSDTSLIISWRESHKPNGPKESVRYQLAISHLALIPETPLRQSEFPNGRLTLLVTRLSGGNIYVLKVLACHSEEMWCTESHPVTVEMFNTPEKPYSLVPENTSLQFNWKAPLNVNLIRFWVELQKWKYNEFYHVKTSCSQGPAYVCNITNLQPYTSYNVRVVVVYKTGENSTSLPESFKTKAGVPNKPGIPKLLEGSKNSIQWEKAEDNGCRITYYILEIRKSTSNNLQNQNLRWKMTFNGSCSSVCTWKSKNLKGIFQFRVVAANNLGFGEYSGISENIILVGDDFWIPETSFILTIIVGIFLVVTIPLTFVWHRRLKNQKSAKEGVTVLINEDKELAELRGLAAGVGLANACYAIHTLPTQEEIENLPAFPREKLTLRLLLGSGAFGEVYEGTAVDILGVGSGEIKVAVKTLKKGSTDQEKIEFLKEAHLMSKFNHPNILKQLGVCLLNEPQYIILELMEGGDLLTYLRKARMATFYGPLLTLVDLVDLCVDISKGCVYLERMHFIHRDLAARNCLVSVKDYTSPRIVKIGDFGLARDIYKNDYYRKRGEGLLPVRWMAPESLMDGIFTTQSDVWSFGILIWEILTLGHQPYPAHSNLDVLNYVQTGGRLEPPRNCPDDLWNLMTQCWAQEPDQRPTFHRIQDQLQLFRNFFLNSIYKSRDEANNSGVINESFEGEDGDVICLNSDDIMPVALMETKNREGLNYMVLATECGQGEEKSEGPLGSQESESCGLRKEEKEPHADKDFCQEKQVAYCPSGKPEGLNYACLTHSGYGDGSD

[5] = biological target: Proto-oncogene tyrosine-protein kinase ROS (Homo sapiens) (UniProt P08922); details: at 1 µM
[6] = biological target: Proto-oncogene tyrosine-protein kinase Src (Homo sapiens) (UniProt P12931); details: at 0.1 µM
Chain of Proto-oncogene tyrosine-protein kinase Src (Homo sapiens) (P12931 2-536 limits assumed): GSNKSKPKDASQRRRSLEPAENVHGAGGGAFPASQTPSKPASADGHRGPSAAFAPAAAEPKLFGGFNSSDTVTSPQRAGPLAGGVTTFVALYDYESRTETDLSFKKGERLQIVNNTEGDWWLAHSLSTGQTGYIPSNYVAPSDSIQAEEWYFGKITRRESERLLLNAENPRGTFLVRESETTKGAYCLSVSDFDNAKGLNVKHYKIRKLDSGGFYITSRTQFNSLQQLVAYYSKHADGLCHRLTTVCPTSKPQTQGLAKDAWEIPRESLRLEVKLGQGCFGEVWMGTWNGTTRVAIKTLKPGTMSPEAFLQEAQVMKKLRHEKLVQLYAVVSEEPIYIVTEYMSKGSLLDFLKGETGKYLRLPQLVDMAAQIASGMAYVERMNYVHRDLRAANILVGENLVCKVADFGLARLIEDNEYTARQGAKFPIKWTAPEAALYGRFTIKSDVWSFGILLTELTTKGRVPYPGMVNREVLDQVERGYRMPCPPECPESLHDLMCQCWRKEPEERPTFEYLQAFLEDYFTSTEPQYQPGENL

[7] = biological target: Proto-oncogene tyrosine-protein kinase Src (Homo sapiens) (UniProt P12931); details: at 1 µM
[8] = biological target: Tyrosine-protein kinase Srms (Homo sapiens) (UniProt Q9H3Y6); details: at 0.1 µM
Chain of Tyrosine-protein kinase Srms (Homo sapiens) (Q9H3Y6 whole entry): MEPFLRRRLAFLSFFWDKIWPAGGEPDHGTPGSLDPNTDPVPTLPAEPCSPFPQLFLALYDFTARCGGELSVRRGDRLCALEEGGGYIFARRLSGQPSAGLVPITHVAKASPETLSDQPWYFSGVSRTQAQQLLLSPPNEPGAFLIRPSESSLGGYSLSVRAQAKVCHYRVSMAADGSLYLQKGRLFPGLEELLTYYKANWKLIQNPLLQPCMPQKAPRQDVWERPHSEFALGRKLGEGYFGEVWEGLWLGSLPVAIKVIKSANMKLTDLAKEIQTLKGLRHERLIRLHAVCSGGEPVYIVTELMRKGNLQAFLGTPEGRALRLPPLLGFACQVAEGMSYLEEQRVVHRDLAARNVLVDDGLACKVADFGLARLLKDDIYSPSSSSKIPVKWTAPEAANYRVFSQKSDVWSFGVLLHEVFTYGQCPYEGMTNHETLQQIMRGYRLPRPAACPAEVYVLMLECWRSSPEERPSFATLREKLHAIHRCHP

[9] = biological target: Tyrosine-protein kinase Srms (Homo sapiens) (UniProt Q9H3Y6); details: at 1 µM
[10] = biological target: Tyrosine-protein kinase SYK (Homo sapiens) (UniProt P43405); details: at 0.1 µM
[11] = biological target: Tyrosine-protein kinase SYK (Homo sapiens) (UniProt P43405); details: at 1 µM
[12] = biological target: T1, Tyrosine-protein kinase Tec (Homo sapiens) (UniProt P42680); details: at 0.1 µM
T1 sequence (whole entry): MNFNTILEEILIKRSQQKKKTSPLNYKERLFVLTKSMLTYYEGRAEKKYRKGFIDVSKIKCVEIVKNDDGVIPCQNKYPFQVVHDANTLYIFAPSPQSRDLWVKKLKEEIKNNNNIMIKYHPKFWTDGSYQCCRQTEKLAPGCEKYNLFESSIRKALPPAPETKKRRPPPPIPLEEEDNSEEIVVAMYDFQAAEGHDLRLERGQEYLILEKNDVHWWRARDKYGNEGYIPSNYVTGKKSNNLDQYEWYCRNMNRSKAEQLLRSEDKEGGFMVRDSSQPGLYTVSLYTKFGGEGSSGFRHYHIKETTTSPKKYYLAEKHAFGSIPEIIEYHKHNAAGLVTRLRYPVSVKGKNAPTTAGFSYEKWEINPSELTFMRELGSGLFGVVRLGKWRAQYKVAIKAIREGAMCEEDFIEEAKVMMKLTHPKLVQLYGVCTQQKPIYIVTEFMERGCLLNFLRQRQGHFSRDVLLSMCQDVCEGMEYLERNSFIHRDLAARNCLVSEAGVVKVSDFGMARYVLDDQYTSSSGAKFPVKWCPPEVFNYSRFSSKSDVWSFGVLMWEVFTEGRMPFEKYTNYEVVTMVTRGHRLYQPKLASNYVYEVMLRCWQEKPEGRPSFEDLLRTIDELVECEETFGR

[13] = biological target: T1, Tyrosine-protein kinase Tec (Homo sapiens); details: at 1 µM
[14] = biological target: Angiopoietin-1 receptor (Homo sapiens) (UniProt Q02763); details: at 0.1 µM
Chain of Angiopoietin-1 receptor (Homo sapiens) (Q02763 whole entry): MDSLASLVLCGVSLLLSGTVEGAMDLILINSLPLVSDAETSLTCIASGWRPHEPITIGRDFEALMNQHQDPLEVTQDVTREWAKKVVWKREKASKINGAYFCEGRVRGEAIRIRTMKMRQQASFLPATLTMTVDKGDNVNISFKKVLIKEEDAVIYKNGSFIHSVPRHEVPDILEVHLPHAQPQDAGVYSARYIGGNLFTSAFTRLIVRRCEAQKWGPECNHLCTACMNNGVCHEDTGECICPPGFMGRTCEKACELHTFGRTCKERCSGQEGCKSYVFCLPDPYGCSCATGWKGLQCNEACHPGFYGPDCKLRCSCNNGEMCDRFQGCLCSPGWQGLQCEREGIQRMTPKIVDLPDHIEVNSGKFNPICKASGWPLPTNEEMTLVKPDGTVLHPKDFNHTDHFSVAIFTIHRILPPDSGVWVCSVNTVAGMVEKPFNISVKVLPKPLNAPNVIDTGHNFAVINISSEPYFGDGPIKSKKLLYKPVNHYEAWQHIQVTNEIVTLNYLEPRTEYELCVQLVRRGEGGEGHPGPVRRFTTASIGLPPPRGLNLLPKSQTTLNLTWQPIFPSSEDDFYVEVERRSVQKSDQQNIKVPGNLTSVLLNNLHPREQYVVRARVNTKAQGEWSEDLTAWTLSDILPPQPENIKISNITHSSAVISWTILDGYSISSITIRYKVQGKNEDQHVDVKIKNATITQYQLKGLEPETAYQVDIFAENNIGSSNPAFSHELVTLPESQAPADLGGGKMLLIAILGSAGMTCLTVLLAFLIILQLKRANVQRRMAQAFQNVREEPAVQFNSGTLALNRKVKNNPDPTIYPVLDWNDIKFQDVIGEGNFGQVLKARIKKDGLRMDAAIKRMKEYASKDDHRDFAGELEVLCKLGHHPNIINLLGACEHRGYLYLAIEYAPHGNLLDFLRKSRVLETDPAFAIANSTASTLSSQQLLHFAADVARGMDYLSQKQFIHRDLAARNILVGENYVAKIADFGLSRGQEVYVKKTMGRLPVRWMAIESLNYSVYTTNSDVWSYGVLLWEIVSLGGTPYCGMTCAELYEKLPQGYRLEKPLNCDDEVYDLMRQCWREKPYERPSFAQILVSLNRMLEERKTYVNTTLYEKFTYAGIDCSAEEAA

[15] = biological target: Angiopoietin-1 receptor (Homo sapiens) (UniProt Q02763); details: at 1 µM
[16] = biological target: T2, Non-receptor tyrosine-protein kinase TNK1 (Homo sapiens) (UniProt Q13470); details: at 0.1 µM
T2 sequence (whole entry): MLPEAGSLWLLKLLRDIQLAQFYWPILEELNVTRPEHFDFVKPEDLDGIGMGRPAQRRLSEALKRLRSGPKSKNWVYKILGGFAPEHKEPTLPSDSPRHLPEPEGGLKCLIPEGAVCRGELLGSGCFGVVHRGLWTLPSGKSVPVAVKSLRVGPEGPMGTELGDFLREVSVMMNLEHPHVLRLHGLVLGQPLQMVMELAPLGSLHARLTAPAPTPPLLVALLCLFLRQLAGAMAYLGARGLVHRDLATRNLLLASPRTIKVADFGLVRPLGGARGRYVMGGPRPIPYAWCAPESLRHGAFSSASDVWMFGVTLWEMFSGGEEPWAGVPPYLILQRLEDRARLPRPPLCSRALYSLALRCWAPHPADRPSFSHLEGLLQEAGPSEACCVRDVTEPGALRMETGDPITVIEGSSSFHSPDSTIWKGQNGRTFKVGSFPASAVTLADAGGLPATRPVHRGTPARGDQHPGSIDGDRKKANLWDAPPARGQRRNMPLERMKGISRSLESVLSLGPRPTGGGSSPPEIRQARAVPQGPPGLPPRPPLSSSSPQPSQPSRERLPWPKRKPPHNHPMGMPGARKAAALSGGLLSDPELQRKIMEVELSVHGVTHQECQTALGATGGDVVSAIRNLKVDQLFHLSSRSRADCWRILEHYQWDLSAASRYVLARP

[17] = biological target: T2, Non-receptor tyrosine-protein kinase TNK1 (Homo sapiens); details: at 1 µM
[18] = biological target: Activated CDC42 kinase 1 (Homo sapiens) (UniProt Q07912); details: at 0.1 µM
[19] = biological target: Activated CDC42 kinase 1 (Homo sapiens) (UniProt Q07912); details: at 1 µM
[20] = biological target: High affinity nerve growth factor receptor (Homo sapiens) (UniProt P04629); details: at 0.1 µM;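 further: each value is a mean of replicate percent inhibition readings against TRKA kinase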

SMILES | inhibition [1] [%] | inhibition [2] [%] | inhibition [3] [%] | inhibition [4] [%] | inhibition [5] [%] | inhibition [6] [%] | inhibition [7] [%] | inhibition [8] [%] | inhibition [9] [%] | inhibition [10] [%] | inhibition [11] [%] | inhibition [12] [%] | inhibition [13] [%] | inhibition [14] [%] | inhibition [15] [%] | inhibition [16] [%] | inhibition [17] [%] | inhibition [18] [%] | inhibition [19] [%] | inhibition [20] [%]
COC(=O)Nc1nc2ccc(Sc3ccc(NC(=O)Nc4cc(C(F)(F)F)ccc4F)cc3)cc2[nH]1 | 73.9 | -5.81 | -0.55 | -2.6 | 0.19 | 17.4 | 12.5 | 1.2 | -0.15 | 0.25 | -0.54 | 3.34 | 5.46 | 21.1 | 70.7 | 2.15 | 25.3 | 0.06 | 1.64 | 62.7
O=C1Nc2ccc(I)cc2C1=Cc1cc(Br)c(O)c(Br)c1 | 5.79 | 8.18 | 13.2 | 6.23 | 8.1 | 8.18 | 14.2 | 2.19 | 27.2 | 1.97 | 1.56 | 7.04 | 3.72 | 4.71 | 5.55 | 22.7 | 84.5 | 0.67 | 3.22 | 2.97
COc1cccc(/C=N/Nc2ncnc3c2cnn3-c2cccc(OC)c2)c1 | 6.96 | 0.75 | 4.77 | 5.15 | 8.27 | 7.02 | 17.5 | -1.15 | -3.63 | 2.69 | 0.04 | 4.1 | 4.79 | 5.3 | 4.37 | 0.36 | 3.79 | 1.06 | 3.32 | 1.54
CCS(=O)(=O)c1ccc(OC)c(Nc2ncc(-c3cccc(-c4ccccc4F)c3)o2)c1 | 51.1 | 2.4 | 5.56 | 14.2 | 54.9 | 12.6 | 74.5 | 8.12 | 30.3 | -3.99 | 1.23 | 2.94 | 12.7 | 3.06 | 19 | 14.1 | 61.8 | 1.02 | 7.85 | 6.39
NC(=O)c1cc(-c2ccncc2)cc(-c2ccccc2)c1N | 42.3 | 4.63 | 2.14 | 5.79 | 14.7 | 10.4 | 59.8 | 0.18 | 5.81 | -0.73 | 1.64 | 18.5 | 58.7 | 3.02 | 6.28 | 1.93 | 6.5 | 1.25 | 7.25 | 1.66
